High-throughput results: PubChem BioAssay, several laboratories
Shown are actives, neighbours in structure and some others; about 3.3% of the full set was active somewhere.
esBAF inh: inhibitors of esBAF chromatin remodeling in mouse ES cells. hit rate 2% among 350,000. Bmi1-luciferase knock-in reporter, 24 h; 100% = twice the neutral-well signal. reporter increase, % at 12.5 µM; in the data active means activation above about 40%; inconclusive means no clear call, values can overlap the other calls;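 further: 0% = median of the plate's neutral control wells and 100% = double that signal; a rise in the Bmi1 reporter signal indicates esBAF inhibition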
MITF TRPM1 HTS: increases MITF-driven TRPM1 promoter luciferase signal | SK-MEL-5 TRPM1-promoter luciferase, 24 h; % of positive control, neutral wells = 0 | hit rate 0.75% among 300,000 | activation, % at 12.5 µM;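 active means mean activation of at least 80% with every replicate also reaching 80%; inconclusive means mean reaches 80% but some replicate falls short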;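 further: 0% = neutral control wells and 100% = parthenolide positive control wells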
C2C12 statin: suppressors of simvastatin-induced myotoxicity in C2C12 myotubes | ATP luminescence, 48 h; scaled: DMSO 0, geranylgeraniol control 100 | AID 602340 | rescue of ATP level, % at 7.49 µM | hit rate 0.78% among 330,000;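 active means mean ATP rescue above about 67%, or every replicate alone reaching that limit, limit read from the data, passing the limit was not always enough; inconclusive means no clear call, values can overlap the other calls; inactive means mean under the limit and some replicate under it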;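 further: myotubes were challenged with 10 µM simvastatin during compound exposure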
GAA850 FXN act: activators of GAA850 frataxin (FXN) promoter | HEK293 lucGAA850 FXN promoter luciferase reporter, 24 h; percent of 10 µM SAHA response | activation, % at 6 µM | hit rate 0.56% among 360,000;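 active means activation above the average of all compounds screened plus 3 SD, cutoff fixed separately per campaign, cut at about 7.5% in these data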;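 further: 0% = DMSO wells and 100% = 10 µM SAHA wells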
Wnt act: activates Wnt/beta-catenin signaling in a reporter cell assay; activator, plate reader; activation, % at 9.35 µM; hit rate 1.2% among 300,000; AID 743398; in the data active means activation above about 30%, passing the limit was not always enough; inconclusive means no clear call, values can overlap the other calls;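 further: 0% = neutral control wells and 100% = positive control wells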
* = called active by the depositor.

Screening Cn1c(=O)c2c(nc(Oc3ccc(-c4ccccc4)cc3)n2C)n(C)c1=O returned esBAF inh 47.6*, MITF TRPM1 HTS 4.9, C2C12 statin -69.1, GAA850 FXN act 0.4 and Wnt act -1.0.
Cc1ccccc1NC(=O)CSc1ccc(-c2ccc(-n3cccn3)cc2)nn1 was read as esBAF inh 17.4, MITF TRPM1 HTS 13.6, C2C12 statin 4.4, GAA850 FXN act 0.1 and Wnt act 11.3.
`Cc1ccc(S(=O)(=O)N/N=C2/CC(c3ccccc3)Oc3ccccc32)cc1` (stereo not given) gave esBAF inh 13.7, MITF TRPM1 HTS 2.9, C2C12 statin 87.8* and GAA850 FXN act 3.5.
CCC(=O)Nc1ccc2c(c1)C(=O)N(C)C[C@H](OC)[C@H](C)CN(CC1CCCCC1)[C@H](C)CO2 was read as esBAF inh 1.1 and C2C12 statin 6.5.
Screening CCOC(=O)CN1C(=O)S/C(=C/c2ccc(C)o2)C1=O returned esBAF inh 12.3, MITF TRPM1 HTS 12.9, C2C12 statin -16.1, GAA850 FXN act 2.3 and Wnt act 0.4.
Screening Cc1cccc(-c2nc(CN3CCN(Cc4cccc(F)c4)CC3)c(C)o2)c1 returned esBAF inh 0.0, MITF TRPM1 HTS 4.8, C2C12 statin 6.4, GAA850 FXN act 0.9 and Wnt act 49.4*.
For COc1cccc(-c2cnc(C(O)c3ccc(F)cc3)[nH]2)c1 (stereo not given) the results were esBAF inh 55.9*, C2C12 statin 1.7, GAA850 FXN act 0.3 and Wnt act 1.6.
CC(C)c1ccc(NC(=O)COc2ccccc2)cc1 was read as esBAF inh 79.3*, MITF TRPM1 HTS 65.7, C2C12 statin -4.9, GAA850 FXN act 1.3 and Wnt act -2.0.
For COc1ccccc1NC(=O)c1sc2nc(N3CCOCC3)c3c(c2c1N)CCCC3 the results were esBAF inh -5.6, MITF TRPM1 HTS 35.4, C2C12 statin 0.0, GAA850 FXN act -0.3 and Wnt act 0.0.
`CC1(C)Cc2nc3sc(C(N)=O)c(N)c3cc2CO1` gave esBAF inh 28.9, MITF TRPM1 HTS 37.5, C2C12 statin 8.6, GAA850 FXN act 2.3 and Wnt act 3.8.
O=C(NN=Cc1cccc2ccccc12)C(=O)NN=Cc1cccc2ccccc12 was read as esBAF inh -4.0, MITF TRPM1 HTS 1.0, C2C12 statin 0.3, GAA850 FXN act 0.7 and Wnt act -4.8.
Screening CC(C)NC(=O)N[C@H]1CC[C@H](CC(=O)NC2Cc3ccccc3C2)O[C@@H]1CO returned esBAF inh 2.3 and C2C12 statin -0.2.
Fc1ccc2cc(-c3ccccc3)ncc2c1 was read as esBAF inh 61.2*, MITF TRPM1 HTS 91.6*, C2C12 statin 1.8, GAA850 FXN act 6.7 and Wnt act 32.8*.
`C[C@H](CO)N1C[C@H](C)[C@H](CN(C)C(=O)CC2CC2)Oc2ncc(C#CC3(O)CCCC3)cc2C1=O` gave esBAF inh 3.8 and C2C12 statin 21.3.
`CC(C)CC#Cc1ccc2c(c1)O[C@@H](CN(C)C(=O)Cc1ccccc1)[C@@H](C)CN([C@H](C)CO)S2(=O)=O` gave esBAF inh 4.0 and C2C12 statin 12.4.
COc1ccc(CCNS(=O)(=O)CCNC(=O)c2ccccc2)cc1 was read as esBAF inh 3.8, MITF TRPM1 HTS -0.2, C2C12 statin -6.7, GAA850 FXN act 1.2 and Wnt act 0.1.
Clc1cc(Cl)c2nc(N3CCCC3)sc2c1 was read as MITF TRPM1 HTS 28.7, GAA850 FXN act 2.0 and Wnt act 36.3*.
C[C@@H]1CN([C@@H](C)CO)C(=O)c2cc(C#C[C@@H](C)O)cnc2O[C@H]1CN(C)C(=O)CN1CCOCC1 was read as esBAF inh 2.4 and C2C12 statin -18.9.
Cc1ccc2nc(-c3ccc(NS(=O)(=O)c4ccc(F)cc4)cc3)sc2c1 was read as MITF TRPM1 HTS 40.2, GAA850 FXN act 6.6 and Wnt act 44.4*.
For CC(=O)Nc1ccc(CC(=O)Nc2ccc3c(c2)OC2(CCCC2)O3)cc1 the results were esBAF inh 46.2*, C2C12 statin -1.4, GAA850 FXN act 2.8 and Wnt act -5.5.
`Cc1cc(OCc2cc(C(=O)N(C)C3CCOC3)no2)cc(C)c1Cl` (stereo not given) gave esBAF inh 83.4*, MITF TRPM1 HTS 77.3, C2C12 statin 12.7, GAA850 FXN act 2.0 and Wnt act 35.0*.
For O=C(Nc1ccccc1[N+](=O)[O-])C1COc2ccccc2O1 (stereo not given) the results were esBAF inh 45.3*, MITF TRPM1 HTS 75.7, C2C12 statin 1.6, GAA850 FXN act 6.6 and Wnt act 14.0.
CCOC(=O)c1nn(-c2ccc3c(c2)OCO3)cc1O was read as MITF TRPM1 HTS 90.0* and GAA850 FXN act 2.5.
Screening CCCNC(=O)C[C@H]1CC[C@@H]2[C@H](COc3ccc(NC(=O)c4ccc5c(c4)OCO5)cc3C(=O)N2C)O1 returned esBAF inh -0.3 and C2C12 statin -12.4.
`CC[n+]1c(/C=C/c2ccc(OC(C)=O)c(OC)c2)ccc2ccccc21` gave esBAF inh 83.4*, MITF TRPM1 HTS 96.9*, C2C12 statin 0.4, GAA850 FXN act 0.2 and Wnt act 17.4.
`Cc1ccc(S(=O)(=O)Nc2ccc3c(c2)C(=O)N([C@H](C)CO)C[C@H](C)[C@@H](CN(C)S(=O)(=O)c2ccc(C)cc2)OCCCC[C@H](C)O3)cc1` gave esBAF inh -0.5.
For Cc1c(C)n(CCO)c2ncnc(Nc3ccc(F)cc3)c12 the results were esBAF inh inconclusive, MITF TRPM1 HTS 51.5, C2C12 statin -3.2, GAA850 FXN act 4.3 and Wnt act 9.7.
Screening C[C@H]1CN([C@@H](C)CO)C(=O)c2cc(NC(=O)Cc3ccccc3)ccc2O[C@H]1CN(C)CC1CCCCC1 returned esBAF inh 1.7 and C2C12 statin 28.6.
For CC(=O)Nc1ccc2nc(NC(=O)c3ccco3)sc2c1 the results were esBAF inh 9.8, MITF TRPM1 HTS 19.5, C2C12 statin -10.7, GAA850 FXN act 3.5 and Wnt act 15.9.
CC1CCCC(NC(=O)c2cccs2)C1C (stereo not given) was read as esBAF inh 42.6*, MITF TRPM1 HTS 20.0, C2C12 statin -1.1, GAA850 FXN act 2.6 and Wnt act 2.7.
`O=C(N=Nc1c(O)[nH]c2ccccc12)c1ccc2c(c1)OCO2` gave MITF TRPM1 HTS -0.1, GAA850 FXN act 4.4 and Wnt act 45.5*.
Cc1ccc(/C=C(\C#N)C(=O)Nc2ccccn2)o1 was read as esBAF inh 62.8*, MITF TRPM1 HTS 103.2*, C2C12 statin -5.6, GAA850 FXN act 3.4 and Wnt act 19.9.
`O=C(CN1C(=O)S/C(=C\C=C\c2ccccc2)C1=O)Nc1cccc(O)c1` gave esBAF inh 65.2*, MITF TRPM1 HTS 51.8, C2C12 statin 6.3, GAA850 FXN act 4.1 and Wnt act 24.4.
